Test results published in PubChem BioAssay AID1159580 (chemical genetic matrix, 2015).
Hit rate of the full screen: of about 5,500 compounds, about 2,000 (36%) were called active. Another 18% or so got no clear call; they are omitted. No stated cut-off is given here; in the data, active means normalized growth mostly below about 0.91 (no sharp cut-off); inconclusive means no clear call, values can overlap the other calls; inactive means mostly above about 0.92. Some of the results follow.

Assay: chemical genetic growth profiling, strain panel (AID 1159580);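 further: tested at 20 µM; growth read once vehicle control cultures reached saturation at 30 °C; 1 = growth at the plate median or of vehicle wells; lower values mean less growth of the strain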
Details: S. cerevisiae deletion strains, growth OD

Measured: normalized growth

COc1ccc2c(c[n+](C)c3c4cc5c(cc4ccc23)OCO5)c1OC
active: locus YAL040C, strain CLN3, hits give low values 0.583 | locus YER002W, strain NOP16, hits give low values 0.58 | locus YGR078C, strain PAC10, hits give low values 0.496 | locus YMR307W, strain GAS1, hits give low values 0.131 | locus YNL175C, strain NOP13, hits give low values 0.519 | locus YNL197C, strain WHI3, hits give low values 0.69 | locus YNL224C, strain SQS1, hits give low values 0.255 | locus YOR083W, strain WHI5 (second series), hits give low values 0.175
